Laboratory results as given in PubChem BioAssay.
The source made the active and inactive calls.

What was measured:
[1] = binders of probe aFSTL3 on microarray, primary screen, stem cell growth factor project, biochemical, small-molecule microarray, fluorescence 635/667 (AID 1064); settings: higher = more signal;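 note: measures binding of the biotinylated anti-FSTL3 antibody to printed compounds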
[2] = binders from COS7 lysate, DM2A8 probe, primary screen, torsin A project, cell lysate, small-molecule microarray, fluorescence 635/667 (AID 1065); settings: higher = more signal, COS7 lysate expressing mutant human TOR1A
[3] = binders of probe aFGF2 on microarray, primary screen, stem cell growth factor project, biochemical, small-molecule microarray, fluorescence 635/667 (AID 1067); settings: higher = more signal;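 note: measures binding of biotinylated aFGF2 protein to printed compounds on slides; z-score merges feature fluorescence and signal-to-noise across triplicate slides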
[4] = binders of probe aFGF10 on microarray, primary screen, stem cell growth factor project, biochemical, small-molecule microarray, fluorescence 635/667 (AID 1071); settings: higher = more signal;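 note: score merges 667 nm spot intensity and signal to noise from triplicate slides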
[5] = target: Neurogenic locus notch homolog protein 2 (Homo sapiens) (UniProt Q04721); experiment: Notch2 binders on small-molecule microarrays, primary screen, biochemical, small-molecule microarray, 635 nm fluorescence, stem cell growth factors (AID 1073); settings: Notch2 binding, higher = more signal
[6] = target: Pro-neuregulin-1, membrane-bound isoform (Homo sapiens) (UniProt Q02297); experiment: NRG1 binders on small-molecule microarrays, primary screen, psychiatric disease protein project, biochemical, small-molecule microarray, fluorescence 635/667 (AID 1075); settings: NRG1 binding, 635 nm fluorescence, higher = more signal;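 note: score combines 667 nm spot fluorescence with signal to noise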
[7] = test system: Neuregulin-1 EGF-like domain; experiment: binders of neuregulin-1 EGF-like domain, primary screen, biochemical, small-molecule microarray, 635 nm fluorescence (AID 1081); settings: small-molecule microarray binding, higher = more signal;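 note: binding of the protein to compounds printed on small-molecule microarray slides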
[8] = FRG1 promoter luciferase signal modulators, primary screen, FRG1 inhibition for FSHD, cell-based, C2C12 myotubes, firefly/Renilla luciferase, luminescence (AID 1084); settings: higher = more signal, called active from +8 up or from −8 down
[9] = binders of probe aFST on microarray, primary screen, stem cell growth factor project, biochemical, small-molecule microarray, fluorescence 635/667 (AID 1086); settings: higher = more signal;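 note: score merges 667 nm fluorescence with signal-to-noise of each printed compound spot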
[10] = binders of probe aHhip on microarray, primary screen, stem cell growth factor project, biochemical, small-molecule microarray, fluorescence 635/667 (AID 1087); settings: higher = more signal;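 note: score merges spot fluorescence at 667nm with spot signal to noise ratio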
[11] = test system: PRMT1 (protein arginine N-methyltransferase 1); experiment: PRMT1 binders on small-molecule microarrays, primary screen, biochemical, small-molecule microarray, 635 nm fluorescence (AID 1088); settings: small-molecule microarray binding, higher = more signal;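 note: binding of Prmt1 protein to compounds spotted on small-molecule microarray slides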
[12] = yeast growth modulation, basal conditions, primary screen, YJM789 clinical isolate, OD600, 24 h (AID 1089);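 note: growth of clinical yeast isolate S. cerevisiae YJM 789 seeded 1000 cells per well; test concentration not given here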; settings: S. cerevisiae YJM789 growth, higher = more signal, called active from +8 up or from −8 down
[13] = fission yeast growth modulation, primary screen, strain 972, OD600, 24 h, no modulator (AID 1090);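 note: basal condition with compound alone and no growth modifier present; test concentration not given here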; settings: S. pombe 972 growth, higher = more signal, called active from +8 up or from −8 down
[14] = S. cerevisiae growth modulation with rapamycin, primary screen, strain BY4716, OD600, 96 h (AID 1091); settings: higher = more signal, called active from +8 up or from −8 down; note: test concentration not given here
[15] = target: Torsin-1A-interacting protein 2 (Homo sapiens) (UniProt Q8NFQ8); experiment: LULL1 binders on small-molecule microarray, primary screen, cell lysate, human LULL1 lysate, 635/667 nm fluorescence (AID 1092); settings: hLULL1 lysate binding, 635 nm fluorescence, higher = more signal;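 note: probe is lysate of COS7 cells overexpressing human LULL1; score merges per-feature 667 nm fluorescence with signal-to-noise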
[16] = E. coli growth modulation, two-sided OD650, primary screen, E. coli filamentation project, strain DRC41, 24 h (AID 1093); settings: OD650, 24 h, higher = more signal, called active from +8 up or from −8 down;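 note: MC1000 strain lacking acrAB efflux and sulA so SOS filamentation is blocked; test concentration not given here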
[17] = small-molecule microarray binders of probe aLefty2, primary screen, biochemical, biotinylated probe, 635/667 nm fluorescence (AID 1094); settings: higher = more signal;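 note: score merges spot fluorescence near 667 nm with spot signal-to-noise ratio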
[18] = test system: Noggin (protein binding on small-molecule microarray); experiment: Noggin binders on small-molecule microarray, primary screen, biochemical, 635/667 nm fluorescence (AID 1095); settings: 635 nm fluorescence, higher = more signal;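 note: score merges 667 nm feature fluorescence with signal to noise over triplicate slides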
[19] = target: Neurogenic locus notch homolog protein 3 (Homo sapiens) (UniProt Q9UM47); experiment: NOTCH3 binders on small-molecule microarray, primary screen, biochemical, 635/667 nm fluorescence (AID 1096); settings: NOTCH3 binding, 635 nm fluorescence, higher = more signal
[20] = small-molecule microarray binders of probe aEGFR, primary screen, biochemical, biotinylated probe, 635/667 nm fluorescence (AID 1097); settings: higher = more signal;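 note: probe is a biotinylated anti-EGFR antibody binding compounds printed on slides; score combines fluorescence near 667 nm and signal to noise of each spot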

Chain of Pro-neuregulin-1, membrane-bound isoform (Homo sapiens) (Q02297 whole entry, looked up, the tested form may be a part, canonical isoform): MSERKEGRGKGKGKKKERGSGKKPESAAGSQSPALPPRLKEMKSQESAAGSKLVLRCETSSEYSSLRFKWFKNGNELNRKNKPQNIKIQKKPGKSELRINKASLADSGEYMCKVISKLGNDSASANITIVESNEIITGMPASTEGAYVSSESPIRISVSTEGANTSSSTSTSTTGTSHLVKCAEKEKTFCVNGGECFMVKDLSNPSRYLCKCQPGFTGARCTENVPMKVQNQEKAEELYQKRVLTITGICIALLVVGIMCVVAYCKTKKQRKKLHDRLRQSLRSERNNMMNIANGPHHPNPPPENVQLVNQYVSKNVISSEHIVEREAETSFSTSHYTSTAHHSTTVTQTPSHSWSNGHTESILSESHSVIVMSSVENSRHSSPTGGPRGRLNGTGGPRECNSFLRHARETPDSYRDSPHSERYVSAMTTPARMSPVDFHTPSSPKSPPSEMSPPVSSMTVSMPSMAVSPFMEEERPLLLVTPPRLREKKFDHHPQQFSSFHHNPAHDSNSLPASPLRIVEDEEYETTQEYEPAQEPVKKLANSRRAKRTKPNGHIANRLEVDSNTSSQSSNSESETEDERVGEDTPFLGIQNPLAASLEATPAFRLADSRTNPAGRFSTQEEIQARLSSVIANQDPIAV
Chain of Torsin-1A-interacting protein 2 (Homo sapiens) (Q8NFQ8 whole entry, looked up): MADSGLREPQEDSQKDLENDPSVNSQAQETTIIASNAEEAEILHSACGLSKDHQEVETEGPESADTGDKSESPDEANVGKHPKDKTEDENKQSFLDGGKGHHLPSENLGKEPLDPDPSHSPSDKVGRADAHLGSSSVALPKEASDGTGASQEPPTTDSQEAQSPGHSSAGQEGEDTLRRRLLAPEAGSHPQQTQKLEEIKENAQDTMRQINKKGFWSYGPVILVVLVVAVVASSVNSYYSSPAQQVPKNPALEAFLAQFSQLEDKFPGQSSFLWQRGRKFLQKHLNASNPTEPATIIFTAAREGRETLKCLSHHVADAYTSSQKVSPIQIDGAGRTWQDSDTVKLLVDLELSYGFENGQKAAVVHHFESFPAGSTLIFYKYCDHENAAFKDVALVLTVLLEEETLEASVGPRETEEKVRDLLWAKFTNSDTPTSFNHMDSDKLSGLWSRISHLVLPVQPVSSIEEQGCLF
Chain of Neurogenic locus notch homolog protein 2 (Homo sapiens) (Q04721 whole entry, looked up, canonical isoform): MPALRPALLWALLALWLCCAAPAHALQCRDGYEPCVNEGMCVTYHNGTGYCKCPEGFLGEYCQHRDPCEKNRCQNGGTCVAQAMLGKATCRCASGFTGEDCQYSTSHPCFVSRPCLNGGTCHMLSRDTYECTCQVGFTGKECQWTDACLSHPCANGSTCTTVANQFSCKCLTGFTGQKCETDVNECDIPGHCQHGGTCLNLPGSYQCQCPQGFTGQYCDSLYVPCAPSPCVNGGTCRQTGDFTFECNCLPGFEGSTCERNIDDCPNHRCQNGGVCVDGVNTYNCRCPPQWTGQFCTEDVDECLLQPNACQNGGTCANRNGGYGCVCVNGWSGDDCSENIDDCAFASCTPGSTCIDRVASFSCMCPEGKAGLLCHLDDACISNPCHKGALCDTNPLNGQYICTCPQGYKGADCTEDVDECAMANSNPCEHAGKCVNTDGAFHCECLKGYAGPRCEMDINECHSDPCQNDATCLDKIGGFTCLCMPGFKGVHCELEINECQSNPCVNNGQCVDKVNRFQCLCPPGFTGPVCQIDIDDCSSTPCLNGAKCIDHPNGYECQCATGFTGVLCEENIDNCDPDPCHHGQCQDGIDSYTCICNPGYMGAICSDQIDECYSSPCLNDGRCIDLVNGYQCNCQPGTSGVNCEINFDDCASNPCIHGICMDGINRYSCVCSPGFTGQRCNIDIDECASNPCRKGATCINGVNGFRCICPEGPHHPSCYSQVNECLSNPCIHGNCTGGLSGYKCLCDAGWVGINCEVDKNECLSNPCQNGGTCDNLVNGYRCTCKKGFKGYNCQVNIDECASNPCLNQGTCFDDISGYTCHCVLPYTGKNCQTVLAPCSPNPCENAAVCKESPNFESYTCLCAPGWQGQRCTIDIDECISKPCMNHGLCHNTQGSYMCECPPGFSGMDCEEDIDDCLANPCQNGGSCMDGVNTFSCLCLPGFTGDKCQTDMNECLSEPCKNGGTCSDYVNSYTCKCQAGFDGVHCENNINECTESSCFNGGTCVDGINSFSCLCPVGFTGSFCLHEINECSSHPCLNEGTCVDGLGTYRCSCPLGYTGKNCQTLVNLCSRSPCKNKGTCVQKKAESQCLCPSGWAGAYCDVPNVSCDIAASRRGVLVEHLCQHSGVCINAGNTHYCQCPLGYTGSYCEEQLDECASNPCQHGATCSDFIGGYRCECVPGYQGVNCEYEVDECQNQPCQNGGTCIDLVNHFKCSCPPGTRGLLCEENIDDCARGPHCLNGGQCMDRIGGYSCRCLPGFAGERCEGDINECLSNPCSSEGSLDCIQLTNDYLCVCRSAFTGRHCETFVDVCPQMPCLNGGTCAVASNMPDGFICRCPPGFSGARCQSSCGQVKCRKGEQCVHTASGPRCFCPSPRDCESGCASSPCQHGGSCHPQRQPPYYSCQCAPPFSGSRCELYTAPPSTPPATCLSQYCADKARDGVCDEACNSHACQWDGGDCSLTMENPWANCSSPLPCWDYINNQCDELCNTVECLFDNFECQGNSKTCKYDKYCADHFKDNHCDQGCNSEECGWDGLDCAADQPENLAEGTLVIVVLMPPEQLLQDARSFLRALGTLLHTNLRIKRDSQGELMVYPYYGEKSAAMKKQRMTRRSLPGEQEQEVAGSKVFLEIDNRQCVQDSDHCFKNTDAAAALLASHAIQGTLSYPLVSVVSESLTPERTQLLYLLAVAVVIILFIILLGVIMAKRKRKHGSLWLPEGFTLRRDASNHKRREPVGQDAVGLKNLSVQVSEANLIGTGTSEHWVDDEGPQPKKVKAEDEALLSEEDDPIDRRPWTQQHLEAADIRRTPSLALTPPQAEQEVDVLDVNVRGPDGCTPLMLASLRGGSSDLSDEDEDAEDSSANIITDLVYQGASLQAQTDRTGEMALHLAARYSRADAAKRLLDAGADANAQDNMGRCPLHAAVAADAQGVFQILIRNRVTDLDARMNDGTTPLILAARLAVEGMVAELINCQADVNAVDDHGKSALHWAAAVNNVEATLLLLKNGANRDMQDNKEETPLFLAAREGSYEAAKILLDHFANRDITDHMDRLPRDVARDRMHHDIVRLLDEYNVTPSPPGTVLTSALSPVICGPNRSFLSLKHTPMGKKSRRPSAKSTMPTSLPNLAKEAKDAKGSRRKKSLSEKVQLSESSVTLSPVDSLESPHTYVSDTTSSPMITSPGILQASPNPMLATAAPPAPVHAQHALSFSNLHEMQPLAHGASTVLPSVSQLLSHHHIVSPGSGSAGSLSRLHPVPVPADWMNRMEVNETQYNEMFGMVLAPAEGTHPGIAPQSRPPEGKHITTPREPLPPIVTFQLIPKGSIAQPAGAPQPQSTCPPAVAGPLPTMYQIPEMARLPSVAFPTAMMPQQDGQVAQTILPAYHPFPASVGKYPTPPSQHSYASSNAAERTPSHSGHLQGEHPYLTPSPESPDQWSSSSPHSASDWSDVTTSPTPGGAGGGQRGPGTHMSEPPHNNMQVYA

Row | SMILES | composite z-score [1] | composite z-score [2] | composite z-score [3] | composite z-score [4] | composite z-score [5] | composite z-score [6] | composite z-score [7] | z-score [8] | composite z-score [9] | composite z-score [10] | composite z-score [11] | z-score [12] | z-score [13] | z-score [14] | composite z-score [15] | z-score [16] | composite z-score [17] | composite z-score [18] | composite z-score [19] | composite z-score [20]
1 | C=CCOC(=O)[C@H]1[C@@H]2C(=O)O[C@@H](c3ccccc3)[C@@H](c3ccccc3)N2[C@@H](c2ccc(OCCOC(=O)[C@H]3C[C@H]4C(=O)NCC(=O)N4[C@H]3c3cccc(OCCO)c3)cc2)[C@]12C(=O)Nc1ccc(I)cc12 | -0.365 | 0.469 | -0.045 | 0.589 | 0.81 | 0.388 | 1.3 | -0.18 (inactive) | 0.557 | 0.28 | 1.54 | 1.29 (inactive) | 0.682 (inactive) | 3.48 (inactive) | 2.78 | 0.0763 (inactive) | -0.172 | 1.69 | 1.06 | 0.0389
2 | COC(=O)C(CC#Cc1ccc2c(c1)[C@]1(C(=O)N2)[C@H](c2ccccc2OCCO)N2[C@H](c3ccccc3)[C@H](c3ccccc3)OC(=O)[C@H]2[C@@H]1C(=O)N1CCN(c2ncccn2)CC1)C(=O)OC | -0.35 | 0.474 | -0.0937 | 0.431 | 0.852 | 1.31 | 1.13 | -1.46 (inactive) | 0.255 | -0.11 | 1.51 | 2.61 (inactive) | 1.28 (inactive) | 6.83 (inactive) | 2.15 | 0.173 (inactive) | -0.107 | 1.71 | 1.09 | -0.0982
3 | CCOC(=O)C=C1C[C@@H](c2cccc([N+](=O)[O-])c2)O[C@@H](c2cccc([N+](=O)[O-])c2)O1 | 0.654 | 0.178 | 0.429 | 0.432 | 1.59 | 0.962 | 0.896 | -2.17 (inactive) | 1.72 | -0.226 | 1.5 | 1.07 (inactive) | 1.8 (inactive) | 1.79 (inactive) | 2.29 | -0.239 (inactive) | 0.91 | 0.327 | 1.12 | 0.246
4 | CS(=O)(=O)CCOC(=O)C1=CC(CCCO)=CC(C2CC2)N(Cc2sc3ccccc3c2Cl)C=C1C(=O)OCCS(C)(=O)=O (stereo not given) | -0.143 | 0.0105 | 0.0498 | 0.4 | 1.36 | 1.92 | 1.18 | -0.133 (inactive) | 0.903 | -0.134 | 1.13 | -0.853 (inactive) | -5.1 (inactive) | -1.47 (inactive) | 3.09 | 0.189 (inactive) | 0.247 | 0.482 | 1.09 | 0.0432
5 | CCCCCN1CC=CC23O[C@@H]4/C=C\CCCOC(=O)C4[C@H]2C(=O)N(CCO)[C@@H]3C1=O (stereo not given in full) | 0.0382 | 0.351 | -0.133 | -0.148 | -0.326 | 0.913 | 1.5 | -0.345 (inactive) | -0.345 | -0.223 | -0.0525 | -0.402 (inactive) | -1.15 (inactive) | -1.46 (inactive) | 3.42 | 3.22 (inactive) | -0.134 | 0.486 | -0.285 | -0.0987
6 | C=C(COC)C(=O)CC[C@H](OC(C)=O)c1ccc(CO)o1 | -0.374 | 0.275 | -0.148 | 0.265 | -0.0537 | 0.0866 | 0.0976 | -0.28 (inactive) | -0.225 | -0.132 | -0.451 | -1.16 (inactive) | -0.603 (inactive) | -1.46 (inactive) | 2 | 1.5 (inactive) | -0.0963 | 1.31 | 0.651 | -0.067
7 | [N-]=[N+]=NCc1ccccc1[C@H]1OC(c2ccc(OCCCO)cc2)=N[C@@]1(CCS(=O)(=O)c1ccccc1)C(=O)O | 0.0191 | 0.401 | -0.0087 | 0.135 | 1.21 | 1.01 | 0.19 | 6.44 (inactive) | 0.785 | 0.0881 | 0.0361 | -0.791 (inactive) | -0.155 (inactive) | -0.814 (inactive) | 3.11 | 0.32 (inactive) | 0.021 | -0.482 | 0.253 | -0.067
8 | O=C(N1CCOCC1)[C@]1(CCS(=O)(=O)c2ccccc2)N=C(c2ccc(OCCCO)cc2)O[C@@H]1c1ccccc1 | 0.217 | 2.19 | -0.0667 | 0.479 | 1.22 | 1.94 | 1.3 | -1.49 (inactive) | 1.31 | -0.0994 | 1.45 | 0.825 (inactive) | 0.778 (inactive) | 2.98 (inactive) | 3.26 | 1.14 (inactive) | 0.227 | 0.0673 | 1.08 | 0.0727
9 | CC(C)[Si]1(C(C)C)OCc2cc(-c3ccc(-c4ccc(Cl)c(Cl)c4)o3)nc(-c3ccc(Oc4ccccc4)cc3)c21 | 0.639 | -1.11 | -0.207 | -0.738 | -1.78 | -0.762 | -0.6 | 1.52 (inactive) | -0.857 | -0.306 | -1.67 | 0.797 (inactive) | -0.504 (inactive) | 2.3 (inactive) | -1.07 | -0.888 (inactive) | 0.0358 | -1.78 | -1.57 | -0.447
10 | C=CCOC(=O)[C@H]1[C@@H]2C(=O)O[C@@H](c3ccccc3)[C@@H](c3ccccc3)N2[C@@H](c2ccc(OCCOC(=O)[C@@H]3C[C@@H]4C(=O)N[C@@H](Cc5ccccc5)C(=O)N4[C@@H]3c3ccc(O)cc3)cc2)[C@]12C(=O)Nc1ccc(I)cc12 | 1.36 | 0.0366 | -0.0861 | 0.449 | 0.437 | 0.422 | 1.08 | 1.3 (inactive) | 0.258 | -0.0645 | 1.34 | 1.77 (inactive) | 2.14 (inactive) | 5.89 (inactive) | 1.93 | 0.114 (inactive) | -0.0666 | 1.49 | 0.918 | -0.0119
